Results filed as inconclusive are left out. The source made the active and inactive calls. Rule for the calls: active = hit-call score of the fitted dose curve at least 0.9, where 1 is the maximum; inconclusive = response in the unintended direction; inactive = score below 0.9.
Target: human Neonicotinoid receptor (NNR), CHRNA2 (gene 1135) (UniProt Q15822)
Experiment: NVS_LGIC_hNNR_NBungSens: NovaScreen (NVS) Ligand-Gated Ion Channel Assay for human Neonicotinoid receptor (NNR) (AID 2283313)
Procedure, shortened: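 Compounds first screened in duplicate at 25 uM, then actives re-tested in single-replicate dose series up to 50 uM. Binding measured as displacement of specific radioligand from neuroblastoma membrane receptors after 2 h, scintillation read on filters.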

Chain of human Neonicotinoid receptor (NNR), CHRNA2 (gene 1135) (Q15822 whole entry, looked up): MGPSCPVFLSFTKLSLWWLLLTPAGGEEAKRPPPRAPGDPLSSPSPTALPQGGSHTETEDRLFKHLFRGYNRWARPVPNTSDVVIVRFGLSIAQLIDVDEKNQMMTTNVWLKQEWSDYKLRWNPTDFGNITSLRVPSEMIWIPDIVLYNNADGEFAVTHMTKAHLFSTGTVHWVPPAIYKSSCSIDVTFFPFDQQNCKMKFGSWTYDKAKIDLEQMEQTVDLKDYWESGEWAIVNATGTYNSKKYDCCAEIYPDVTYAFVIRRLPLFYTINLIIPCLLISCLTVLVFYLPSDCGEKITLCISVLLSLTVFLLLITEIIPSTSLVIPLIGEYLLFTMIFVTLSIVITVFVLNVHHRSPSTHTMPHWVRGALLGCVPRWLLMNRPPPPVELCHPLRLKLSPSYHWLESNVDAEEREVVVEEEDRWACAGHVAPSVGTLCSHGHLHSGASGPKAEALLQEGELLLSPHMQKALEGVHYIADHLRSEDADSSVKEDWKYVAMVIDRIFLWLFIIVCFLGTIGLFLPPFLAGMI

Structure (SMILES)	outcome	AC50
Cc1[nH]cnc1C[C@H]1CCc2c(C)c3ccccc3n2C1=O	inactive	–
CN(C)CCCN1c2ccccc2Sc2ccc(Cl)cc21	–	35.7 µM (active)
Cn1cnc2c1c(=O)[nH]c(=O)n2C	–	15.4 µM (active)

Target: bovine Gamma-Aminobutyric Acid Type A Receptor BDZ, alpha 1 site (GABARa1), GABRA1 (gene 780973) (UniProt P08219)
Sequence (P08219 whole entry, looked up): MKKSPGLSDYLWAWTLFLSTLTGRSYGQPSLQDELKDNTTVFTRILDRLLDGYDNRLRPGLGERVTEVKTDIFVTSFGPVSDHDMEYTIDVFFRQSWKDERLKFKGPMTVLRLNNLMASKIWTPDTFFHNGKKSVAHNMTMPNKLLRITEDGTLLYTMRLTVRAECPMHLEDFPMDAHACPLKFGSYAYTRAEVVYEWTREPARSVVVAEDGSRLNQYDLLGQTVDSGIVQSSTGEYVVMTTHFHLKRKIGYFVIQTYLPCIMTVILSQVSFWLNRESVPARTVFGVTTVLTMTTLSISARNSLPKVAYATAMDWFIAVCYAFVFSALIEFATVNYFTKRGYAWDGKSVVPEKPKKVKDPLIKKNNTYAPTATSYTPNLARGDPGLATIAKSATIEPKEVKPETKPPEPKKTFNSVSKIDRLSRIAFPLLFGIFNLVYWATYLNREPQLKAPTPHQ
Experiment: NVS_LGIC_bGABARa1: NovaScreen (NVS) Ligand-Gated Ion Channel Assay for bovine Gamma-Aminobutyric Acid Type A Receptor BDZ, alpha 1 site (GABARa1) (AID 2283321)
Procedure, shortened: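 Bovine cortex membrane preparation, benzodiazepine site on GABA-A alpha1; specific radioligand displacement read after 0.75 h by filtration and scintillation. Screen at 25 uM, then singleton titrations up to 50 uM; DMSO baseline.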

Structure (SMILES)	outcome	AC50
CC[C@H](C)[C@@H](C(=O)O)n1sc2ccccc2c1=O	inactive	–
CN(C)CCCN1c2ccccc2Sc2ccc(Cl)cc21	inactive	–
C#C[C@]1(O)CC[C@H]2[C@@H]3CCC4=CC(=O)CC[C@@H]4[C@H]3CC[C@@]21C	–	1.27 µM (active)
O=C(OCCOCCOC(=O)c1ccccc1)c1ccccc1	–	1.4 µM (active)

Target: rat Gamma-Aminobutyric Acid Type A Receptor BDZ, alpha 6 site (GABARa6), Gabra6 (gene 29708) (UniProt P30191)
Sequence (P30191 whole entry, looked up): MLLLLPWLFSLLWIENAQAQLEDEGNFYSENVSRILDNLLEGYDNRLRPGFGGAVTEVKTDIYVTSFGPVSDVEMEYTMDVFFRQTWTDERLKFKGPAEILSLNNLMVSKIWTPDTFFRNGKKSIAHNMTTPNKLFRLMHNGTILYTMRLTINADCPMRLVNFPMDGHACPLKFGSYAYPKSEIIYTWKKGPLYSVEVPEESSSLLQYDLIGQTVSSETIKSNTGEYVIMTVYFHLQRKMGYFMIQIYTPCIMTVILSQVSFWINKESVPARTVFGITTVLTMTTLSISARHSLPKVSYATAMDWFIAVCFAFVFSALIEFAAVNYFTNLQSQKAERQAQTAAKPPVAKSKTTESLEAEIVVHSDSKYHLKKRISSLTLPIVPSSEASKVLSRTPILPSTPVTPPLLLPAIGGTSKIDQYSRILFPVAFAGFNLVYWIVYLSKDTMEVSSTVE
Experiment: NVS_LGIC_rGABARa6: NovaScreen (NVS) Ligand-Gated Ion Channel Assay for rat Gamma-Aminobutyric Acid Type A Receptor BDZ, alpha 6 site (GABARa6) (AID 2283339)
Procedure, shortened: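 Actives from a 25 uM duplicate screen were retested in concentration series (max 50 uM). Specific radioligand displacement from rat cerebellar membranes was counted by filter-based scintillation at 1 h; DMSO served as baseline.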

Structure (SMILES)	outcome
CC[C@H](C)[C@@H](C(=O)O)n1sc2ccccc2c1=O	inactive
CC(C)(C)CC(C)(C)c1ccc(O)c(-n2nc3ccccc3n2)c1	inactive
O=C(OCCOCCOC(=O)c1ccccc1)c1ccccc1	inactive

— PubChem BioAssay (EPA / NIEHS)
